Here are results for 38 compounds from PubChem BioAssay (EPA / NIEHS).

“And” between values parts separate entries of the source, which are not always exact repeats. Identical values can stand only once. The source holds several records for some structures; these can differ, active in one and inactive in another. The source made the active and inactive calls. The calls were made as follows: active = hit-call score of the fitted dose curve at least 0.9, where 1 is the maximum; inactive = score below 0.9.

The test in a line: ATG_BRE_CIS: Attagene CIS-FACTORIAL HepG2 Assay for human Bone Morphogenetic Protein (BMP) Response Element (BRE) (AID 2282933). To be noted: HepG2 BMP response element reporter, Attagene transcription factor profiling; actives raise or lower the signal. As for the experimental part:
ATG_CIS is a cell-based, multiplexed-readout assay that uses HepG2, a human liver cell line, with measurements taken at 24 hours after chemical dosing in a 24-well plate.ATG_BRE_CIS is one of 52 assay component(s) measured or calculated from the ATG_CIS assay. It is designed to make measurements of mRNA induction, a form of inducible reporter, as detected with fluorescence intensity signals by Reverse transcription polymerase chain reaction (RT-PCR) and Capillary electrophoresis technology.Data from the assay component ATG_BRE_CIS was analyzed into 1 assay endpoint. This assay endpoint, ATG_BRE_CIS, was analyzed with bidirectional fitting relative to DMSO as the negative control and baseline of activity. Using a type of inducible reporter, measures of mRNA for gain or loss-of-signal activity can be used to understand the reporter gene at the transcription factor-level as they relate to the gene SMAD1. Furthermore, this assay endpoint can be referred to as a primary readout, because this assay has produced multiple assay endpoints where this one serves a reporter gene function. To generalize the intended target to other relatable targets, this assay endpoint is annotated to the dna binding intended target family, where the subfamily is Smad protein.
Human liver HepG2 cells are transiently transfected with multiple reporter transcription units (MRTUs) in 6-well plates using FuGene 6 reagent (Roche; 3 ml FuGene/1 mg DNA). The MRTU constructs are regulated by a cis-regulating element (promoter). […] A major difference between the CIS and TRANS system is that in CIS activities of endogenous TFs are measured, whereas the TRANS assay evaluates changes in activities of exogenous, chimeric NR-Gal4 proteins. […] At the end of 24 hour incubation, total RNA was isolated using TriZol reagent (Invitrogen). The isolated RNA is then reverse-transcribed using oligo(dT) primer and Mo-MLV reverse transcriptase (Invitrogen) with DNAse I (Ambion) treatment for 30 min. The one-tenth of the produced cDNA was amplified by PCR using Taq DNA polymerase (Invitrogen) and two reporter sequence-specific primers. The PCR products were fluorescently labeled by primer extension with 6-arboxyfluorescein (6-FAM) 5'-labeled reporter sequence-specific primer (2 min at 95 C, 20 s at 68 C and 10 min at 72 C) and these products were digested with 5U of HpaI (New England Biolabs) for 2h at 37 C. The fragments were purified using Qiaquick PCR columns (Qiagen), analyzed on an ABI 3130xL genetic analyzer (Applied Biosystems) with peak positions identified by using a set of X-rhodamine (ROX)-labeled MapMarker1000 molecular weight standards (BioVentures). The raw capillary electrophoresis data was processed using Attagraph software (Attagene).
A word on the AC50: it is the midpoint of the concentration-response curve, whichever way the signal moves. As to `C/C=C/C(=O)C1=C(C)CCCC1(C)C`, the AC50 is 27.3 µM (active).
As to `CC1=CC(=O)c2ccccc2C1=O`, the compound was called inactive.
For `O=C(NO)c1ccccc1`, the AC50 is 21 µM (active) [middle of 4 runs].
In the case of `CCC1CO1` (stereo not given), the compound was called inactive.
As for `CCOCCOCC`, the call was inactive.
Consider `C=CC(=O)OCCN(CC)CC`, for which the call was inactive.
Consider `FCOC(C(F)(F)F)C(F)(F)F`, for which the outcome was inactive.
Still for that read-out and setting: next, `c1cc2cccc3c4cccc5cccc(c(c1)c23)c54`: “inactive”.
Same read-out and setting: next, `CCCCc1oc2ccccc2c1C(=O)c1cc(I)c(OCCN(CC)CC)c(I)c1`: “inactive”; `CCCCCCCCCCCC[N+](C)(C)Cc1ccccc1`: “inactive”.
For the compound `Nc1cc(Cl)c(-c2cc(Cl)c(N)cc2Cl)cc1Cl`, the AC50 was 21 µM (active).
`COc1cc(OC)nc(NC(=O)NS(=O)(=O)Nc2ccccc2C(=O)N(C)C)n1`: the outcome was inactive.
Take `Cc1cc(C(C)(C)C)c(O)c(C(C)(C)C)c1`: the compound was called inactive.
`O=C(c1ccccc1)c1ccccc1`: the outcome was inactive.
On to `CC=O`, for which the compound was classed as inactive.
As for `CCCCCCCCCCCCOC(=O)c1cc(O)c(O)c(O)c1`, the compound was called inactive.
On the same count and under the same terms, under `C=CC(=O)OCCC(F)(F)C(F)(F)C(F)(F)C(F)(F)C(F)(F)C(F)(F)C(F)(F)C(F)(F)F` stands “inactive”; under `CCCCCCCCCCCCCCCC(=O)OC`, “inactive”.
For the compound `CN(CCO)S(=O)(=O)C(F)(F)C(F)(F)C(F)(F)C(F)(F)C(F)(F)C(F)(F)C(F)(F)C(F)(F)F`, the compound was called inactive.
Consider `O=C1C=CC(=O)N1c1cccc(N2C(=O)C=CC2=O)c1`, for which the outcome was inactive.
Still for that read-out and setting: under `COC(O)c1ccccc1` (stereo not given) stands “inactive”; under `Nc1ccc(O)c(C(=O)O)c1`, “inactive”.
With `C=C(c1ccc(C(=O)O)cc1)c1cc2c(cc1C)C(C)(C)CCC2(C)C`, the compound was called inactive.
As for `O=P(O)(O)CCC(F)(F)C(F)(F)C(F)(F)C(F)(F)C(F)(F)C(F)(F)F`, the outcome was inactive.
For the compound `O=C1OC2(c3ccccc31)c1cc(I)c(O)c(I)c1Oc1c2cc(I)c(O)c1I`, the AC50 was 88.1 µM (active) and 82.7 µM (active); the compound was called inactive.
For `O=C(F)C(F)(F)C(F)(F)C(F)(F)C(=O)F`, the outcome was inactive.
The same measure, in the same setting: under `CCCCCCCC(OC)OC` stands “inactive”; under `O=C(C=C(O)C(F)(F)F)C(F)(F)F`, “inactive”; under `O=C(CC(=O)C(F)(F)C(F)(F)C(F)(F)F)c1cccs1`, “inactive”.
With `Cc1cc(=O)oc2cc(O)ccc12`, the call was inactive.
Same read-out and setting: under `Oc1cc2ccccc2cc1O` stands “inactive”; under `FC(F)(F)C1(F)C(F)(F)C(F)(F)C(F)(F)C1(F)F`, “inactive”; under `C=CC(=O)OCCC(F)(F)C(F)(F)C(F)(F)C(F)(F)C(F)(F)C(F)(F)F`, “inactive”.
Turning to `FC(F)(F)C(F)(F)C(F)(F)Br`, the result was inactive.
Regarding `CC(C)(C)c1ccc(O)c(O)c1`, the AC50 was 47.3 µM (active) and the compound was classed as inactive.
In the case of `c1cnc2c(c1)ccc1cccnc12`, the call was inactive.
Consider `CCCCCCC(C)(C)C(=O)O`, for which the compound was called inactive.
Turning to `Cc1cccc2c1ccc1ccccc12`, the compound was called inactive.
